# In the library only some 1.8% were active in any assay of this set; here they are far more common.
# TLR4 MyD88 comp: inhibitors of TLR4-MyD88 association in cells, primary screen, cell-based, HeLa CL3-4, BLA complementation, FRET ratio. AID 861, 2007. Toll-like receptor 4 (Homo sapiens) + Myeloid differentiation primary response protein …. hit rate 0.18% among 200,000. HeLa CL3-4 TLR4/MyD88 BLA complementation. inhibition, % at 8.4 µM; in the data active = inhibition above about 25%;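 note: 0% = vehicle and 100% = reference inhibitor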
# TLR9-MyD88 inh: inhibitors of TLR9-MyD88 association in cells, primary screen, cell-based, CHO, BLA complementation, fluorescence | Toll-like receptor 9 (Homo sapiens) + Myeloid differentiation primary response protein … | CCF4 FRET ratio | inhibition, % at 4.98 µM | hit rate 0.21% among 340,000 | AID 504734, 2011;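 active = inhibition above the mean over all tested compounds plus 3 SD, cut at about 21% in these data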;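 note: 0% = DMSO only wells and 100% = clavulanate BLA inhibitor control wells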
# m5-HT2A agonist: mouse Htr2a agonists via beta-arrestin recruitment, primary screen, cell-based, luminescence; 5-hydroxytryptamine receptor 2A (Mus musculus), P35363; CHO-K1 mHTR2A beta-arrestin complementation; percent of 30 µM serotonin response; activation, % at 7.6 µM; hit rate 0.66% among 360,000; AID 624169, 2012;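 active = activation above a run cutoff, the mean activation of all tested compounds plus 3 SD, cut at about 14% in these data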;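 note: 0% = plate median of compound wells and 100% = 30 µM serotonin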
# NOD2 RIPK2 PPI: NOD2-RIPK2 binding disruptors in cells, primary screen, fluorescence, CHO cells, BLA complementation. Receptor-interacting serine/threonine-protein kinase 2 (Homo sapiens), O43353. CCF4 ratio. inhibition, % at 4.98 µM. hit rate 0.38% among 360,000; in the data active = inhibition above about 21%;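 note: 0% = vehicle only and 100% = reference blocker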
# LANA-H2B inh: blockers of LANA interaction with H2A/H2B – biochemical, FP readout, HTS, primary screen. cell-free LANA-H2A/H2B peptide, fluorescence polarization. inhibition, % (test concentration not listed). hit rate 0.6% among 320,000. AID 2629, 2010; in the data active = inhibition mostly above about 10%, no sharp cut-off; inactive = mostly below about 6.7%
# Rtt109 Vps75: inhibitors of C. albicans Rtt109/Vps75 HAT, primary screen, biochemical, ThioGlo CoA-SH fluorescence, plate reader. Histone acetyltransferase RTT109 (Candida albicans (strain SC5314 / ATCC MYA-2876)), …. purified Rtt109/Vps75, 4 h. hit rate 0.16% among 330,000. inhibition, % at 34.9 µM;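 active = inhibition of at least 50% in every replicate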
# MOR ag counter: OPRM1 agonists via beta-arrestin recruitment, confirmation, counter-screen for mouse HTR2A agonist project, cell-based, luminescence, single concentration; shares compounds with m5-HT2A agonist; U2OS OPRM1 beta-arrestin PathHunter; DMSO 0%, DAMGO 9.3 µM 100%; activation, % at 9.3 µM; hit rate 5.3% among 2,300; AID 624380, 2012;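 active = mean activation above the mean of DMSO-only wells plus 3 SD, cut at about 0.5% in these data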
# Target sequence (P35372 whole entry, looked up): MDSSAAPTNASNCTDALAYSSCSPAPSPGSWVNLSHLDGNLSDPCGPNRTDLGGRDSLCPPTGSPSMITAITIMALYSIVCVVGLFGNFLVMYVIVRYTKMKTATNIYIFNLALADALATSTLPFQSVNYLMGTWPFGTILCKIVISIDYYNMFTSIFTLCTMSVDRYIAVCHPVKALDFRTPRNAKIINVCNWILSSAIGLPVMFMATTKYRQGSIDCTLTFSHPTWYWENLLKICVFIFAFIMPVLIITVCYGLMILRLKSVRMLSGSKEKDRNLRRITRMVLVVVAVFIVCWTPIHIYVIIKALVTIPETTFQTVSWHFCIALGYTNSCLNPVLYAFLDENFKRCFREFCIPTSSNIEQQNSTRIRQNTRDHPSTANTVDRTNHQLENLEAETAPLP
# m5-HT2A ag conf: mouse HTR2A agonists, beta-arrestin recruitment, confirmation, cell-based, luminescence, CHO-K1 PathHunter, triplicate | DMSO 0%, 30 µM serotonin 100% | shares compounds with m5-HT2A agonist | hit rate 19% among 2,300 | activation, % at 7.6 µM | AID 624381, 2012;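 active = mean activation across triplicates above the hit threshold derived in the original primary screen, cut at about 15% in these data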
# * marks the source's active call; other numbers are inactive results; x = not tested or not shown.
SMILES,TLR4 MyD88 comp,TLR9-MyD88 inh,m5-HT2A agonist,NOD2 RIPK2 PPI,LANA-H2B inh,Rtt109 Vps75,MOR ag counter,m5-HT2A ag conf
Cc1ccc(-c2nc3c(c(SCC(=O)N4CCOCC4)n2)COC(C)(C)C3)cc1,x,-10.4,20.0*,-4.5,4.1,-0.5,-0.4,-2.9
Fc1cccc(CN2CCN(c3ncccn3)CC2)c1,18.4,-2.6,41.3*,-3.5,0.1,-4.8,-0.6,112.8*
CCN1CCN(C(=O)c2c(-c3ccccc3)noc2C)CC1,x,2.4,16.7*,-3.7,-3.0,5.8,-0.4,1.0
Cc1cccc(S(=O)(=O)NC(=O)C2(C)CCN2C(=O)Cc2ccc(C(C)(C)C)cc2)c1 (stereo unspecified),x,x,-4.6,6.3,x,x,x,x
N#CCC(=O)Nc1ccc(C(=O)OCC(=O)c2ccc3c(c2)NC(=O)CO3)cc1,x,0.8,25.1*,-7.0,4.7,15.9,-0.5,-4.4
O=C1NC[C@H](CCCCN2C[C@H](Cc3ccc(O)cc3)N(Cc3ccccc3)C(=O)C2=O)N(CCc2ccccc2)C1=O,x,x,7.3,-0.1,x,x,x,x
Cc1ccc(C)n1-c1ccc(C#N)cn1,2.4,4.0,5.8,2.6,x,14.7,x,x
Cc1nc2cc(-c3ccc(Br)cc3)[nH]n2c(=O)c1Cl,x,-1.9,17.6*,-4.9,-2.5,9.4,-0.6,-3.2
COc1ccc(Cl)cc1CC1(C)C(=O)Nc2c(Cl)cccc21 (stereo unspecified),x,x,2.8,-4.4,x,x,x,x
CN1C(=O)CC(N2CCN(c3ccc(Cl)c(Cl)c3)CC2)C1=O (stereo unspecified),-1.0,8.6,15.5*,-1.4,0.6,0.0,-0.1,4.9
O=C(O)C1C2C=CC(C2)C1C(=O)NCCc1cccc(Cl)c1 (stereo unspecified),0.7,-10.7,31.6*,-6.8,2.2,1.6,-0.3,5.2
Cc1cc(C)c2cc(CN(CCN3CCCC3)C(=O)Nc3ccc(F)cc3)c(=O)[nH]c2c1,0.7,1.5,20.1*,-6.2,-0.5,32.5,-0.3,-0.7
COc1cc(NC(=O)CN2C(=O)C(c3ccccc3)=NC2(C)C)cc(OC)c1,1.5,1.6,28.1*,7.8,-2.0,13.7,-0.5,-3.5
Cn1cc(S(=O)(=O)N2CCNCC2)cc1C(N)=O,x,-1.9,6.2,4.8,3.5,-2.0,x,x
CC(=O)CC1(O)C(=O)N(CN2CCN(c3ccccc3)CC2)c2ccccc21 (stereo unspecified),-24.9,-0.4,-0.4,-3.6,-2.0,-9.3,x,x
CC1COC(c2cccn2Cc2ccccc2Cl)=N1 (stereo unspecified),-10.6,3.0,24.3*,-12.4,-5.0,9.6,-0.3,-2.4
CCCS(=O)(=O)NC(=O)C1(C)CCN(C(=O)c2cccc(OC(F)(F)F)c2)C1 (stereo unspecified),x,x,-1.5,-1.6,x,x,x,x
O=C(Nc1ccccc1O)c1csc2c1CCCC2,9.6,6.9,1.7,-4.6,1.1,3.0,x,x
Cc1cc(C)n(CCN(C)C(=O)C2CCC(=O)N(CCc3cccc(F)c3)C2)n1 (stereo unspecified),x,3.4,15.0*,-12.3,0.4,-3.6,-0.4,-3.5
O=c1nc2n(c3ccc([N+](=O)[O-])cc13)CCCCC2,-10.8,-9.7,3.4,3.9,0.9,3.0,x,x
CC(C)n1c(=O)c2ccccc2n1Cc1cn(Cc2ccccc2)nn1,x,x,5.0,1.4,x,x,x,x
CC(C)NC(=O)N(C)C[C@H]1Oc2cc(C#Cc3ccc(F)cc3)ccc2S(=O)(=O)N([C@H](C)CO)C[C@H]1C,x,4.6,41.1*,5.8,x,x,-0.7,23.8*
CC(C)NC(=O)c1cc(C2CCCCN2S(=O)(=O)c2cccs2)on1 (stereo unspecified),x,x,-5.4,0.0,x,x,x,x
O=C(CCc1ccccn1)NC1CCCc2c1cnn2-c1ccc(F)cc1F (stereo unspecified),2.5,-11.1,-0.7,-1.5,-1.0,2.7,x,x
O=C1[C@H](Oc2ccccc2)[C@@H](c2ccccc2)N1c1ccncc1,x,2.6,18.3*,1.3,x,-0.9,-0.3,-8.1
SMILES,TLR4 MyD88 comp,TLR9-MyD88 inh,m5-HT2A agonist,NOD2 RIPK2 PPI,LANA-H2B inh,Rtt109 Vps75,MOR ag counter,m5-HT2A ag conf
CCOc1ccc(C(=O)CCC(=O)Nc2ccc(C)c(S(=O)(=O)N3CCCCC3)c2)cc1,x,-7.2,-0.7,1.0,x,15.0,x,x
Cc1cc(C)c2cc(CN(CCO)C(=O)Nc3ccc(Cl)cc3)c(=O)[nH]c2c1,-2.3,x,x,x,0.9,x,x,x
COc1ccccc1-c1nn(-c2ccccc2)cc1C(=O)N1CCc2ccccc2C1,x,-15.5,-4.2,0.6,2.0,9.0,x,x
O=[N+]([O-])c1c(Nc2ccccc2)ccc2nonc12,-0.7,1.6,23.1*,-9.2,3.9,-1.8,-0.3,-4.0
COc1cccc(N2CCN(C(=O)c3ccc(=O)oc3)CC2C)c1 (stereo unspecified),9.2,-9.4,21.5*,-13.7,1.0,4.3,-0.5,4.0
CC(C)CCNC(=O)CCn1c(=S)oc2ccccc21,-10.4,7.0,18.6*,-11.8,1.9,x,-0.8,-3.2
Cc1ccc2c(c1)c(N=O)c(O)n2Cc1ccc(Cl)cc1,16.9,12.8,-1.5,1.3,2.7,2.5,x,x
O=C(Nc1cccc(F)c1)N1CCc2nc(NCc3cccc(Oc4ccccc4)c3)ncc2C1,x,x,-3.2,3.5,x,x,x,x
Cc1nc(N2CCCC2)c2nnn(Cc3ccccc3Cl)c2n1,-8.7,-9.5,17.8*,-1.2,-1.0,-5.8,-0.6,-1.6
COc1cccc(/C=N/NC(=O)c2cccc(N3CCCC3=O)c2)c1,x,-3.7,15.4*,-5.5,-4.7,0.4,-0.4,-2.7
CC(=O)c1sc(NC(=O)c2cc(S(=O)(=O)N3CCOCC3)ccc2F)nc1C,x,-12.9,14.6*,-1.9,3.2,-14.4,-0.6,-0.6
CCOC(=O)CCc1nc2ccccc2[nH]1,0.7,-5.3,-0.5,-6.5,-7.7,-3.0,x,x
CC(=O)N1CC2(CC(c3ccccc3F)=NO2)CN1c1ccc(Cl)cc1 (stereo unspecified),x,-6.1,-2.0,15.9,x,x,x,x

# Screening results deposited in PubChem BioAssay by several laboratories.
